Records with an inconclusive call do not appear. Active and inactive are the calls of the source. Calls come from the whole dose curve; as a rule, active = well fitted curve in the direction sought with a large enough effect; inconclusive = small, poorly fitted or top-dose-only effect, or another doubt; inactive = no such curve, though single readings can be large or run the other way.

The target in this assay is Calcium and integrin-binding protein 1 (Homo sapiens) (UniProt Q99828). Briefly: Validation qHTS for Identification of Calcium Integrin Binding protein 1 (CIB1) Competitor (AID 1508618). To be noted: CIB1-GST / FITC-alphaIIb peptide fluorescence polarization; series mostly up to 114 µM. An excerpt: Assay Provider: Ulhas P. Naik, PhD
Calcium and integrin-binding protein 1 (Homo sapiens), sequence (Q99828 whole entry, looked up): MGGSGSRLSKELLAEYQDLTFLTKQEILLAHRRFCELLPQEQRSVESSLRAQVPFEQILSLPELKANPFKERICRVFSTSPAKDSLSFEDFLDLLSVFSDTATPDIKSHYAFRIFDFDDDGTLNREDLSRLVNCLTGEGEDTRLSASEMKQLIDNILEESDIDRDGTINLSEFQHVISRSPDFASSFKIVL
Sidney Kimmel Medical College
Thomas Jefferson University, Philadelphia, PA
Primary function of platelets is to maintain hemostasis. At the site of vascular injury, platelets adhere to adhesive proteins such as collagen and von Willebrand factor. Adherent platelets are activated and generate soluble platelet agonists such as thrombin, ADP and thromboxane A2. Following exposure of circulating platelets to these agonists, results in platelet shape change, granule secretion and activation of platelet integrin alphaIIb-beta3. Ligand binding to activated integrin alphaIIb-beta3 triggers outside-in signaling, leading to platelet aggregation, stabilization of platelet plug, and clot retraction. Upon atherosclerotic plaque rupture also causes platelet plug formation, which underlies a number of cardiovascular diseases such as myocardial infraction and stroke. A number of anti-platelet drugs such as aspirin, clopidogrel, prasugrel, vorapaxar, and eptifibatide are currently available to prevent the thrombotic complications. However, these anti-platelet agents have several limitations including inherent variability in individual responses, developing resistance, and serious bleeding side effects. For these reasons they are not suitable for long-term protection. Based on the experiences with current anti-platelet drugs, it appears that the most useful therapeutic approach is to intersect the secondary responses such as integrin outside-in signaling or recruitment of platelets by TxA2 and secreted ADP. Compounds, which can largely preserve the primary hemostatic function of platelets but inhibit secondary response will be most desired therapeutic agents for treatment of cardiovascular disease.
CIB1 is a calcium integrin binding protein, which specifically interact with the alphaIIb subunit of integrin alphaIIb-beta3. Binding of CIB1 to alphaIIb regulates the outside-in signaling in platelets, which is needed for thrombus stabilization and thrombus growth. […] Therefore, we propose that discovery of a small molecule that can prevent the association of CIB1 and alphaIIb-beta3 will be a potential anti-platelet agent that can block the thrombus formation without undue effect on hemostasis.
To develop fluorescence polarization (FP) assay using fluorescently labeled alphaIIb peptide and CIB1 protein. Using FP assay characterize the binding affinity, competitive inhibition, and acceptable Z factor (0.5 to1) in order to perform the HTS to identify small molecule compound that can prevent CIB1 binding to platelet integrin alphaIIbbeta3. This assay is screened against the NCATS LOPAC library to validate the amenability of the assay to qHTS.
[1] Naik MU, Nigam A, Manrai P, et al. CIB1 deficiency results in impaired thrombosis: the potential role of CIB1 in outside-in signaling through integrin alpha IIb beta 3. J Thromb Haemost. 2009;7(11):1906-1914. doi:10.1111/j.1538-7836.2009.03581.
SEQUENCE No. (1, 2, 3, etc.); […] (e.g., Cells, Incubation, Reagent, etc.); VALUE and DESCRIPTION.
1; Reagent; 3 uL; Protein or buffer (4/3x)
2; Compound; 46 nL; Control inhibitor / compound library
3; Time; 15 min; Room temperature incubation
4; Reagent; 1 uL; Fluorescent labeled peptide (4x)
5; Time; 1000 rpm; Centrifuge
6; Time; 15 min; Room temperature incubation
7; Detection; Ex 480/ Em 540; ViewLux Fluorescence Read
NOTES (numbers refer to sequence above)
1; Protein Mixture: C1B1-GST (final concentrations of 1 uM). Buffer composition: 5 mM HEPES pH 7.4, 125 mM NaCl, 5 mM CaCl2, 0.01% Tween20.
2; Control Inhibitor: unlabeled peptide (final concentration range 17.4 nM to 572 uM). Compound Library final concentration range 18.3 nM to 114 uM.
3; Room temperature incubation.
4; Fluorescent Labeled Peptide: FITC-aIIb (final concentration of 100 nM). Sequence of alphaIIb peptide: Acetyl-[…]-FITC (purity is 95.83%).
6; Room temperature incubation.
[…]
For `Cc1cccc(C)c1NC(=O)C(C)N` (stereo not given), the result was inactive.
As for `CCCCNc1ccc(C(=O)OCCN(C)C)cc1`, the entry is “inactive”; as for `N[C@@H](COP(=O)(O)O)C(=O)O`, “inactive”; as for `CN(C)C(=O)Oc1ccc[n+](C)c1`, “inactive”.
In the case of `Cc1nc2ccccn2c(=O)c1CCN1CCC(C(=O)c2ccc(F)cc2)CC1`, the result was inactive.
As for `c1ccc2c(c1)CCCC2C1=NCCN1` (stereo not given), the entry is “inactive”; as for `CCCCNc1c(C(=O)OCC)c(C)nc2c1cnn2CC`, “inactive”; as for `COc1ccc2c(c1OC)C(=O)O[C@@H]2[C@H]1c2c(cc3c(c2OC)OCO3)CCN1C`, “inactive”.
For `CC(=O)[C@]1(O)Cc2c(O)c3c(c(O)c2[C@@H](O[C@H]2C[C@H](N)[C@H](O)[C@H](C)O2)C1)C(=O)c1ccccc1C3=O` the value was “inactive”.
For `CO[C@@]1(NC(=O)CSCC#N)C(=O)N2C(C(=O)O)=C(CSc3nnnn3C)CS[C@@H]21` the value was “inactive”.
As for `CCc1c(C)[nH]c2c1C(=O)C(CN1CCOCC1)CC2` (stereo not given), the outcome was inactive.
As for `COc1ccc(CN(CCN(C)C)c2ccccn2)cc1`, the entry is “inactive”; as for `CC(=O)OC(C)C[N+](C)(C)C` (stereo not given), “inactive”; as for `CCN(CC)CC(=O)Nc1c(C)cccc1C`, “inactive”.
As for `NC(=O)N1c2ccccc2C=Cc2ccccc21`, the outcome was inactive.
As for `Nc1ncn([C@@H]2O[C@H](CO)[C@@H](O)[C@H]2O)c(=O)n1`, the entry is “inactive”; as for `CCCCNC(=O)NS(=O)(=O)c1ccc(C)cc1`, “inactive”; as for `c1cnc(N2CCN(Cc3ccc4c(c3)OCO4)CC2)nc1`, “inactive”.
On to `O=C(O)CN(CCN(CC(=O)O)CC(=O)O)CCN(CC(=O)O)CC(=O)O`, for which the result was inactive.
For `CCc1cccc(N(C)C(N)=Nc2cccc3ccccc23)c1` the value was “inactive”; for `c1cc(CN2CCCCC2)cc(OCCCNc2nc3ccccc3s2)c1`, “inactive”.
With `Cc1scc2c1N(C(=O)CN1CCN(C)CC1)c1ccccc1NC2=O`, the result was inactive.
For `CCCCCCCC/C=C\CCCCCCCC(=O)NCc1ccc(O)c(OC)c1` the value was “inactive”.
For `O=c1[nH]c(=O)n([C@H]2C[C@H](O)[C@@H](CO)O2)cc1Br` the value was “inactive”.
As for `CCCN(CCC)C(=O)C(CCC(=O)O)NC(=O)c1ccccc1` (stereo not given), the entry is “inactive”; as for `CN1CCN(C2=Nc3ccccc3Oc3ccc(Cl)cc32)CC1`, “inactive”; as for `CCn1nc(C(=O)O)c(=O)c2cc3c(cc21)OCO3`, “inactive”.
On to `COCCOC(=O)C1=C(C)NC(C)=C(C(=O)OC(C)C)C1c1cccc([N+](=O)[O-])c1` (stereo not given), for which the outcome was inactive.
For `CC(N=C(NC#N)Nc1ccncc1)C(C)(C)C` (stereo not given) the value was “inactive”; for `O=C(O)CP(=O)(O)O`, “inactive”.
As to `COC(=O)[C@@H](N)Cc1ccc(O)c(O)c1`, the outcome was inactive.
For `Cc1nc2c([nH]1)c(=O)n(C)c(=O)n2Cc1ccco1` the value was “inactive”.
Take `CCN(CC)CCNC(=O)c1ccc(NC(C)=O)cc1`: the result was inactive.
For `NC1=NCC2c3ccccc3Cc3ccccc3N12` (stereo not given) the value was “inactive”.
As for `C=CCc1ccccc1OCC(O)CNC(C)C` (stereo not given), the entry is “inactive”; as for `CN(C)CCOC(=O)COc1ccc(Cl)cc1`, “inactive”; as for `CSc1ccc(C(=O)c2[nH]c(=O)[nH]c2C)cc1`, “inactive”.
Consider `CN(C)CC/C=C1\c2ccccc2COc2ccccc21`, for which the result was inactive.
For `O=C(O)CN(CCOCCOCCN(CC(=O)O)CC(=O)O)CC(=O)O`, the result was inactive.
As for `C[C@]12CCC(=O)C=C1CC[C@@H]1[C@@H]2CC[C@@]2(C)[C@H]1CC[C@]2(O)C(=O)CO`, the entry is “inactive”.

These data come from PubChem BioAssay (NCATS).
